# About 14,000 (4.5%) of roughly 310,000 compounds showed an effect of 50% or more. The effect is printed as a negative number. The sample as a whole holds a higher share of strong results than the screen did.
# Biological target: human ether-à-go-go-related gene (hERG) potassium channel (human, UniProt Q12809)
# Assay: primary screen, population patch clamp on CHO cells stably expressing hERG; higher = less effect of the substance
# 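Note: peak tail current of the secondary pulse compared with the same well before compound.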
# human ether-à-go-go-related gene (hERG) potassium channel, sequence (Q12809 whole entry, looked up): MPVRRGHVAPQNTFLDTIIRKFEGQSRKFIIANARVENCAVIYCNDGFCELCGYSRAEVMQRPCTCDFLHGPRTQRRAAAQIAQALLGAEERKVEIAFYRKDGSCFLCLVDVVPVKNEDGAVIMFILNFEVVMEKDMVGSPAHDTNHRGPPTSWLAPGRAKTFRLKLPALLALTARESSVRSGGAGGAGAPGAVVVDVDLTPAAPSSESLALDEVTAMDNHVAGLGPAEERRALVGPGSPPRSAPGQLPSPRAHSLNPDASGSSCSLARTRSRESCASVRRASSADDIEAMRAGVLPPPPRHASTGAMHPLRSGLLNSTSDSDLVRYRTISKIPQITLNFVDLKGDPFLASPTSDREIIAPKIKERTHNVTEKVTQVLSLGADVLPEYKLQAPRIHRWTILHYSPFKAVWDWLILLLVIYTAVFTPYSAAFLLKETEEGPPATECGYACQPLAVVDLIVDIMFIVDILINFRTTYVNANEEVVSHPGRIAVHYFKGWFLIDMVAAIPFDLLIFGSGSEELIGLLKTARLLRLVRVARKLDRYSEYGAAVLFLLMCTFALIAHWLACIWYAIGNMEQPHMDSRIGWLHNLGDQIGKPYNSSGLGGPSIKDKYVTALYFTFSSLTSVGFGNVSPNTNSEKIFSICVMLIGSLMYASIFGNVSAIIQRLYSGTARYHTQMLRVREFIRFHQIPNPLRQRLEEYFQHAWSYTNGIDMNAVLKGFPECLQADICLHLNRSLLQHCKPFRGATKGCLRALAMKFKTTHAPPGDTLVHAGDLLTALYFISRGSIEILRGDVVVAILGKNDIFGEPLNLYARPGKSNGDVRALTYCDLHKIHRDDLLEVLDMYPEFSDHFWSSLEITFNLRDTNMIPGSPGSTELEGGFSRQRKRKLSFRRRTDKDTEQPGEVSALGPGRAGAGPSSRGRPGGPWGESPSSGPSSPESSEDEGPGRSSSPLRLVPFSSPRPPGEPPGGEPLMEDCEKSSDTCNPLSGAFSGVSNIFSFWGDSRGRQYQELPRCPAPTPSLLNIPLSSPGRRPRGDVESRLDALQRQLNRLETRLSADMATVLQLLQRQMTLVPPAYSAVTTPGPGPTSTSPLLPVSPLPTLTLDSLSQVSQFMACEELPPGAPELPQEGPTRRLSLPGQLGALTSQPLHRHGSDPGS
row,SMILES,"hERG current change (%, negative = inhibition) at 10uM [%]"
1,COc1ccc(OCCCNCCc2ccccc2)cc1.O=C(O)C(=O)O,-57
2,COc1ccccc1CNCC(O)(c1ccc(Cl)cc1)c1ccc(Cl)cc1,-13.7
3,O=C(COc1ccc(Br)cc1)N1CCN(C2CCCC2)CC1,-63.6
4,O=C(Nc1nc(N2C(=O)c3ccccc3C2=O)n(-c2ccccc2)n1)c1ccc(Cl)cc1,-7.9
5,O=C(N/C(=C\c1cccs1)C(=O)N1CCCCCC1)c1ccccc1,-32.3
6,CCOc1cnc(-c2c(-c3ccccc3Cl)noc2C)o1,-3.56
7,Cc1cnc(C(=O)N2CCCC(N3CCN(c4cccc(C(F)(F)F)c4)CC3)C2)cn1 (stereo not drawn),-39.7
8,Cc1nn(C(C)C)c(C)c1CN1CCC(C(=O)Nc2cccc(-c3cccc(F)c3)c2)CC1,-67.8
9,COc1ccc(OC)c(C2CC(=O)c3c([nH]c(C(=O)OCC4CCCO4)c3C)C2)c1 (stereo not drawn),3.54
10,COc1cccc(N2CCN(C(=O)c3ccc(CS(=O)Cc4ccccc4Cl)o3)CC2)c1 (stereo not drawn),-70.7
11,Cc1onc(-c2ccccc2)c1C(=O)c1ccccc1,3.87
12,Cc1cc(OCc2cccc(Cl)c2)c(C)cc1CN1CCOCC1,0.275
13,CCn1c(SCc2ccc(C)cc2)nnc1C1CCN(S(=O)(=O)c2ccc(OC)cc2)CC1,-64.5
14,COc1ccccc1NC(=O)c1ccc(NC(=O)COC(=O)CC(NC(=O)c2ccccc2Cl)c2ccccc2)cc1 (stereo not drawn),6.73
15,O=C(c1ccco1)N1CCN(Cc2cc(=O)c(OCc3ccc([N+](=O)[O-])cc3)co2)CC1,-76.2
16,COc1cccc(CNC(=O)C2CCN(c3cnccn3)CC2)c1,-12.4
17,CCOC(=O)CN1C(=O)/C(=C/c2c(F)cccc2Cl)Oc2ccccc21,9.08
18,CC(Sc1nc2cc(Cl)ccc2s1)C(=O)Nc1ccc2c(c1)OCO2 (stereo not drawn),6.08
19,CC(Cc1cccs1)NC(=S)Nc1ccc(Cl)cc1 (stereo not drawn),14.6
20,O=C(CSc1nnc(-c2ccccc2Br)o1)Nc1cccc2ccccc12,5.79
21,CN(C)CCNC(=O)c1ccccc1-c1ccccc1,-1.88
22,Cc1cc(OC(C)C(=O)N[C@H](C(=O)O)c2ccccc2)c2c3c(c(=O)oc2c1)CCC3 (stereo partly drawn),-3.23
23,O=[N+]([O-])c1ccc2c3n([n+]([O-])c2c1)CCN=C3c1ccc(Cl)cc1,-29.6
24,N#CC(c1ccccc1)N(CCCCl)C(=O)c1ccccc1 (stereo not drawn),-18.9

# From PMC4336329 (PLoS ONE, 2015)
